Source: PubChem BioAssay (Tox21)
Records with an inconclusive call do not appear. A call without a number means that no potency is given here. Active and inactive are the calls of the source. Unless noted, calls come from the whole dose curve; as a rule, active = well fitted cell-killing curve with a large enough effect in the repeat runs (not every such curve was filed as active); inconclusive = weak or mixed curves, or effect the other way; inactive = no such curve, though single readings can be large or run the other way.

target: Bile acid receptor (Homo sapiens) (UniProt Q96RI1); assay: qHTS assay to identify small molecule agonists of the farnesoid-X-receptor (FXR) signaling pathway (AID 743220; active = well fitted activation curve with a large enough effect in the signal ratio in the repeat runs, not every such curve was filed as active; the % refers to the signal ratio); conditions: HEK293T FXR-UAS-bla, beta-lactamase FRET ratio, 16 h; series mostly up to 62.6 µM
Sequence (Q96RI1 whole entry, looked up): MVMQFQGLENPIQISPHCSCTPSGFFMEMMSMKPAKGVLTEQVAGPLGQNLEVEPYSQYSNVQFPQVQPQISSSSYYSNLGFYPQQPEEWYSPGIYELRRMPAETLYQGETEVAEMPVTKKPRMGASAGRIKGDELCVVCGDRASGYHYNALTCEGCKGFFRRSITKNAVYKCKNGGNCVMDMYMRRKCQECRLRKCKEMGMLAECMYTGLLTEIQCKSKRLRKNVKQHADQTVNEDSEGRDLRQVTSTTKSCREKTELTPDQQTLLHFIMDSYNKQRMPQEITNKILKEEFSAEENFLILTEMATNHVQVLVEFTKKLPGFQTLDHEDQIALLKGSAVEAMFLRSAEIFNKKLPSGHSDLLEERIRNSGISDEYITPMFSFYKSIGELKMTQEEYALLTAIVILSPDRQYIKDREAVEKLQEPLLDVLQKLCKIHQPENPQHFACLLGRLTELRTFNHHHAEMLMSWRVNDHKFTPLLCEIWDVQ
Procedure, shortened: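 FXR-UAS-bla HEK 293T cells carrying a UAS-driven beta-lactamase reporter were plated for 5 h at 37C/5% CO2, then exposed to DMSO-dissolved Tox21 10K compounds for 16 h at 37C. A LiveBLAzer B/G FRET substrate was loaded for 2 h at room temperature before fluorescence reading.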

Row | SMILES | Potency
1 | CC(C)(O)CCc1ccccc1 | inactive
2 | COc1cc(NS(=O)(=O)c2ccc(N)cc2)nc(C)n1 | inactive
3 | CCCCCCCC(=O)Oc1c(Br)cc(C#N)cc1Br | inactive
4 | CCN(Cc1cccc(S(=O)(=O)O)c1)c1ccc(C(=C2C=CC(=[N+](CC)Cc3cccc(S(=O)(=O)O)c3)C=C2)c2ccccc2S(=O)(=O)[O-])cc1 | inactive
5 | CCCCCc1ccco1 | inactive
6 | c1ccc2sc(SSc3nc4ccccc4s3)nc2c1 | inactive
7 | CCN(CC)CCOc1ccccc1C(=O)CCc1ccccc1 | inactive
8 | Cc1c(C2(c3cc(Br)c(O)c(Br)c3C)OS(=O)(=O)c3ccccc32)cc(Br)c(O)c1Br | inactive
9 | COc1cc(NCc2ccc3nc(N)nc(N)c3c2C)cc(OC)c1OC | inactive
10 | CCN(Cc1cccc(S(=O)(=O)O)c1)c1ccc(C(=C2C=CC(=[N+](CC)Cc3cccc(S(=O)(=O)O)c3)C=C2)c2ccc(O)cc2S(=O)(=O)[O-])cc1 | inactive
11 | CCCCCCC(O)CCOC(C)=O (stereo not drawn) | inactive
12 | Nc1nc(-c2ccc([N+](=O)[O-])cc2)cs1 | inactive
13 | Cc1ccc(N(CC2=NCCN2)c2cccc(O)c2)cc1 | inactive
14 | O=[N+]([O-])C1(Br)COCOC1 | inactive

tested on: not listed separately; assay: qHTS assay to identify small molecule antagonists of the farnesoid-X-receptor (FXR) signaling pathway - cell viability counter screen (AID 743221); conditions: FXR-bla HEK293T viability, CellTiter-Glo luminescence, 16 h; series mostly up to 62.6 µM; note: nearly all actives have a fitted effect of over 50% in size; note: potency is the fitted concentration of half-maximal effect
Procedure, shortened: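 Quantitative HTS of the Tox21 10K library run in parallel with the beta-lactamase reporter read. HEK 293T cells carrying a UAS-driven bla reporter got compound and 50 uM CDCA (final) for 16 h; ATP-based luminescence followed.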

Row | SMILES | Potency
15 | CC(C)C1CCC(C(=O)N[C@H](Cc2ccccc2)C(=O)O)CC1 (stereo partly drawn) | inactive
16 | C[C@@H]1[C@H](O)[C@@H](C)/C=C/C=C\C=C\C=C\C=C\C=C\C=C\[C@H](O[C@@H]2O[C@H](C)[C@@H](O)[C@H](N)[C@@H]2O)C[C@@H]2O[C@](O)(C[C@@H](O)C[C@@H](O)[C@H](O)CC[C@@H](O)C[C@@H](O)CC(=O)O[C@H]1C)C[C@H](O)[C@H]2C(=O)O (stereo in doubt) | inactive
17 | CC(C)(O)CCc1ccccc1 | inactive
18 | CCCCCCCCCCCSCC(=O)O | inactive
19 | COc1cc(NS(=O)(=O)c2ccc(N)cc2)nc(C)n1 | inactive
20 | CCCCCCCC(=O)Oc1c(Br)cc(C#N)cc1Br | inactive
21 | SCCc1cnccn1 | inactive
22 | CCN(Cc1cccc(S(=O)(=O)O)c1)c1ccc(C(=C2C=CC(=[N+](CC)Cc3cccc(S(=O)(=O)O)c3)C=C2)c2ccccc2S(=O)(=O)[O-])cc1 | 13.9 µM (active)
23 | COc1ccc(-c2cc(=S)ss2)cc1 | inactive
24 | CCO[Si](C)(CCCOCC1CO1)OCC (stereo not drawn) | inactive
25 | O=C1c2ccccc2C(=O)c2c(O)ccc(O)c21 | inactive
26 | CC(C)N=C=NC(C)C | inactive
27 | CCCCCCCCCCCC(=O)OCC(O)CO (stereo not drawn) | inactive
28 | CCCCCc1ccco1 | inactive
29 | CS(=O)(=O)c1ccc([C@@H](C[C@H]2CCC(=O)C2)C(=O)Nc2cnccn2)cc1Cl | inactive
30 | CCCCCCCCCCCCCCN(C)C | inactive
31 | CCCCCCCCCCCCCC(=O)OCC(O)CO (stereo not drawn) | inactive
32 | COc1ccc(-n2nc(C(F)F)cc2-c2ccc(S(C)=O)cc2)cc1 (stereo not drawn) | inactive
33 | c1ccc2sc(SSc3nc4ccccc4s3)nc2c1 | inactive
34 | O=C(/C=C/c1ccc([N+](=O)[O-])cc1)c1ccccc1 | inactive
35 | Cc1c(C2(c3cc(Br)c(O)c(Br)c3C)OS(=O)(=O)c3ccccc32)cc(Br)c(O)c1Br | 16.9 µM (active)
36 | CCOC(=O)c1c(N)sc2c1CCN(Cc1ccccc1)C2 | inactive
37 | CCCCCCC(O)CCOC(C)=O (stereo not drawn) | inactive
38 | Nc1nc(-c2ccc([N+](=O)[O-])cc2)cs1 | inactive
39 | CCCCC(CC)COS(=O)(=O)O (stereo not drawn) | inactive
40 | CCN(CC)c1ccc(C(=C2C=CC(=[N+](CC)CC)C=C2)c2ccc(S(=O)(=O)O)cc2S(=O)(=O)[O-])cc1 | inactive
41 | Cc1ccc(N(CC2=NCCN2)c2cccc(O)c2)cc1 | inactive
42 | CC(C)(C)NCC(O)COc1cccc2c1C[C@H](O)[C@H](O)C2 (stereo partly drawn) | inactive

target: Vitamin D3 receptor (Homo sapiens) (UniProt P11473); assay: qHTS assay to identify small molecule agonists of the vitamin D receptor (VDR) signaling pathway (AID 743222; calls by dose curve); conditions: HEK293T VDR-UAS-bla, beta-lactamase FRET ratio, 16 h; series mostly up to 63.5 µM
Sequence (P11473 whole entry, looked up): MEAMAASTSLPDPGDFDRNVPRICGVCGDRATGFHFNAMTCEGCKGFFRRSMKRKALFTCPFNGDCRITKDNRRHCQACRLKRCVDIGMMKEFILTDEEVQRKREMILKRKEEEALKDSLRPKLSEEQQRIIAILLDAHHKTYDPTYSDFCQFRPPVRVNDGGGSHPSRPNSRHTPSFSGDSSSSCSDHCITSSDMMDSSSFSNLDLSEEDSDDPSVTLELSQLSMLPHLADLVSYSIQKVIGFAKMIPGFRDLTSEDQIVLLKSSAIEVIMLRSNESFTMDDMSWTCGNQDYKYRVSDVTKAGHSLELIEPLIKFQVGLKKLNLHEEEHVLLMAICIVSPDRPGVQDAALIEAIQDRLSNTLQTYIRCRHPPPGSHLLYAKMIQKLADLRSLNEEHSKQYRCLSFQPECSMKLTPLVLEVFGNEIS
Procedure, shortened: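 Tox21 cell reporter format: VDR-bla line, 16 h compound exposure in 5% CO2 at 37C, then fluorescence intensity after 2 h with LiveBLAzer B/G FRET substrate.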

Row | SMILES | outcome
43 | CC(C)(O)CCc1ccccc1 | inactive
44 | CCCCCCCC(=O)Oc1c(Br)cc(C#N)cc1Br | inactive
45 | CC[C@H]1OC(=O)[C@H](C)[C@@H](O[C@H]2C[C@@](C)(OC)[C@@H](O)[C@H](C)O2)[C@H](C)[C@@H](O[C@@H]2O[C@H](C)C[C@H](N(C)C)[C@H]2O)[C@](C)(O)C[C@@H](C)CN(C)[C@H](C)[C@@H](O)[C@]1(C)O | inactive
46 | CCN(Cc1cccc(S(=O)(=O)O)c1)c1ccc(C(=C2C=CC(=[N+](CC)Cc3cccc(S(=O)(=O)O)c3)C=C2)c2ccccc2S(=O)(=O)[O-])cc1 | inactive
47 | CS(=O)(=O)c1ccc([C@@H](C[C@H]2CCC(=O)C2)C(=O)Nc2cnccn2)cc1Cl | inactive
48 | CCCCCCCCCCCCCC(=O)OCC(O)CO (stereo not drawn) | inactive
49 | CC[C@H]1OC(=O)[C@H](C)[C@@H](O[C@H]2C[C@@](C)(OC)[C@@H](O)[C@H](C)O2)[C@H](C)[C@@H](O[C@@H]2O[C@H](C)C[C@H](N(C)C)[C@H]2O)[C@](C)(O)C[C@@H](C)C(=O)[C@H](C)[C@@H](O)[C@]1(C)O | inactive
50 | c1ccc2sc(SSc3nc4ccccc4s3)nc2c1 | inactive
51 | O=C(/C=C/c1ccc([N+](=O)[O-])cc1)c1ccccc1 | inactive
52 | O=S(=O)(O)CO | inactive
53 | CC(C(=O)O)c1ccc(C(=O)c2cccs2)cc1 (stereo not drawn) | inactive
54 | COc1cc(NCc2ccc3nc(N)nc(N)c3c2C)cc(OC)c1OC | inactive
55 | O=C(O)c1cccc(C[C@@H]2COc3ccc(OCc4nc5cc(F)ccc5s4)cc3[C@@H]2O)c1 | inactive
56 | CCCCC(CC)COS(=O)(=O)O (stereo not drawn) | inactive
57 | Cc1ccc(N(CC2=NCCN2)c2cccc(O)c2)cc1 | inactive
58 | O=[N+]([O-])C1(Br)COCOC1 | inactive
